This is part of a sample that, as a whole, favours compounds with a hit. Of some 79,000 tested, about 15% had one in any assay. No stated cut-off is given here; in the data, active means growth inhibition above about 70%; inactive means the rest.
Columns and labels:
[1] = NCI Yeast Anticancer Drug Screen. Data for the rad50 strain (AID 155);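 further: 0% = growth of vehicle-only cultures of the same strain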; settings: S. cerevisiae rad50 strain growth inhibition; at 50.0 µM; active compounds read high
In short: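 Inhibition values express reduced yeast growth in compound-treated cultures relative to vehicle-treated controls.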

[2] = NCI Yeast Anticancer Drug Screen. Data for the mec2-1 strain (AID 157); settings: S. cerevisiae mec2-1 strain, at 50.0 µM, active compounds read high
In short: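 Growth inhibition is read against vehicle-treated controls after compound exposure of the mec2-1 yeast strain, which is defective in DNA damage repair or cell cycle control.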

[3] = NCI Yeast Anticancer Drug Screen. Data for the sgs1 mgt1 strain (AID 161);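 further: 0% = growth of cultures given vehicle only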; settings: S. cerevisiae sgs1 mgt1 strain, at 50.0 µM, active compounds read high
In short: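 Percent growth inhibition was derived by comparing compound-exposed mutant yeast with vehicle-exposed cultures. The strain carries alterations in DNA damage repair.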

[4] = NCI Yeast Anticancer Drug Screen. Data for the cln2 rad14 strain (AID 165);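 further: 0% = growth equal to vehicle treated cultures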; settings: S. cerevisiae cln2 rad14 strain, at 50.0 µM, active compounds read high
In short: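 Growth inhibition, relative to vehicle-treated controls, is the read-out. The test organism is a yeast strain with defined genetic alterations, cln2 rad14.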

[5] = NCI Yeast Anticancer Drug Screen. Data for the bub3 strain (AID 167); settings: S. cerevisiae bub3 mutant strain, at 50.0 µM, active compounds read high
In short: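 Steps: expose the mutant yeast strain to compound; grow alongside vehicle-treated cultures; measure growth; express inhibition against the vehicle cultures.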

[6] = NCI Yeast Anticancer Drug Screen. Data for the mlh1 rad18 strain (AID 175); settings: S. cerevisiae mlh1 rad18 strain growth inhibition; at 50.0 µM; active compounds read high
In short: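 Cells of a genetically altered yeast strain, deficient in DNA damage repair, were treated with compound. Their growth was then compared with that of vehicle-treated cultures to give inhibition.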

Measured: growth inhibition

Cc1cc2c(cc1C)C(O)CCC(=O)N2 (configuration not stated)
inactive: [1] 5.55% | [2] 3.7% | [3] 11.7% | [4] 6.85% | [5] 16% | [6] -0.05%

N#CC(C(=O)O)=C1CCCCCC1
inactive: [1] 2.4% | [2] -1% | [3] 3.7% | [4] -1.8% | [5] 5.5% | [6] -0.8%

Cc1cc(NC(=O)C(=O)CC(=O)c2ccc(Cl)s2)no1
inactive: [1] -51.3% | [2] 4.95% | [3] -8.55% | [4] -56.4% | [5] -6.7% | [6] -2.6%

CCCCSc1n[nH]c(C2CCC(=O)N2Cc2ccccc2)n1 (configuration not stated)
inactive: [1] -14.8% | [2] -19.1% | [3] -0.8% | [4] -12.9% | [5] -3.5% | [6] -6%

COc1ccc(-c2nnc3n(C)c4ccccc4n3c2=O)cc1
inactive: [1] 3.25% | [2] 8.55% | [3] 16.4% | [4] 26.5% | [5] 23.4% | [6] -23.2%

O=[N+]([O-])c1c(Nc2ccccc2)ncnc1Nc1ccccc1
inactive: [1] -33.9% | [2] -15.9% | [3] -9.6% | [4] 3.45% | [5] -10.6% | [6] 1.05%

O=S1(=O)CC(N2CCCCC2)C=C(c2ccccc2)O1 (configuration not stated)
inactive: [1] 37.1% | [2] 0.25% | [3] 14.3% | [4] 15.2% | [5] 12.7% | [6] 34.2%

CN(C)CCC1(C2=CCCC2)CC/C(=C\c2ccccc2)C1=O (configuration not stated)
inactive: [1] 16.9% | [2] -17.8% | [3] -5.6% | [4] 14.7% | [5] -45.6% | [6] 2.5%

O=C(Nc1cccc(Cl)c1)Oc1ccccc1
inactive: [1] 17.6% | [2] 4.45% | [3] -4.3% | [4] 16.4% | [5] 15.3% | [6] 8.2%

COCc1cc(CC(C)=O)nc(C/C=N/NC(N)=O)n1
inactive: [1] -18.4% | [2] -10.4% | [3] -9.75% | [4] -28.4% | [5] -47% | [6] -11.7%

Cc1ccc(S(=O)(=O)N(C)c2c(N)n(C)c(=O)n(C)c2=O)cc1
inactive: [1] 2.3% | [2] 5.75% | [3] 0.7% | [4] -49.3% | [5] -5.55% | [6] -4.4%

COC1OC(CO)C(O)C(NC(=O)[C@H](Cc2ccccc2)NC(=O)OCc2ccccc2)C1O (some centres not stated)
inactive: [1] 16.6% | [2] 0.75% | [3] 0.95% | [4] 8.65% | [5] 0.45% | [6] 14%

CC(=O)Nc1ccc[n+](C)c1
inactive: [1] 0.65% | [2] 17.9% | [3] -6.9% | [4] -3.3% | [5] 33.3% | [6] -1.95%

CCOc1ccc(OCC)c(C(=O)CCC(=O)Nc2ccc(Br)cc2)c1
inactive: [1] -8.9% | [2] -2.9% | [3] -8.3% | [4] -12.8% | [5] 1.45% | [6] -6.75%

CCCCC1NC(=O)OC1=O (configuration not stated)
inactive: [1] -23.6% | [2] -31.4% | [3] -11.2% | [4] 1.9% | [5] -20.2% | [6] -33.4%

O=C(Cc1ccccc1)c1c[nH]c2c(O)ccc(O)c12
inactive: [1] -15.1% | [2] -9.25% | [3] -12.3% | [4] -49.1% | [5] -13.9% | [6] -8.45%

CCC(CC)OCc1ccccc1
inactive: [1] 12.1% | [2] 9.4% | [3] 6.6% | [4] 5.5% | [5] 0.55% | [6] 1.1%

Nc1cc(C(=O)O)ccc1Cl
inactive: [1] -9.7% | [2] -8.1% | [3] -18.9% | [4] -88.8% | [5] -12.2% | [6] -5.4%

CCOCCOC(=O)Nc1ccc(C)c(NC(=O)OCCOCC)c1
inactive: [1] -0.55% | [2] -18.8% | [3] 8.65% | [4] 4.45% | [5] 5.35% | [6] -4.8%

CC(O)COc1ccc(Cl)cc1Cl (configuration not stated)
inactive: [1] 27.1% | [2] -10.2% | [3] 45.6% | [4] 9.6% | [5] 8.35% | [6] 26.6%

CCCCOc1ccc(N)cn1
inactive: [1] -5.05% | [2] -4.85% | [3] 6.15% | [4] -16.4% | [5] 32.7% | [6] -5.45%

O=C1C2C3CC(C4C5C=CC(C5)C34)C2C2C3CC(C12)C1C2C=CC(C2)C31 (configuration not stated)
inactive: [1] -19.1% | [2] -15.9% | [3] -24% | [4] 17.8% | [5] -9.15% | [6] -24.4%

N#CC1CCCCCC1
inactive: [1] 0.8% | [2] -12.4% | [3] 5.7% | [4] 2.6% | [5] 8.15% | [6] 5.85%

CC(CO)CCNc1ncnc2c1ncn2CCC#N (configuration not stated)
inactive: [1] -9.3% | [2] 10.1% | [3] -46.5% | [4] -19.9% | [5] 6.95% | [6] -13.4%

S=C1Cc2c(-c3ccc(Br)cc3)cc(-c3ccccc3)nc2-c2ccccc2N1
inactive: [1] 19.9% | [2] 14.7% | [3] 23.4% | [4] 20.6% | [5] 22.9% | [6] 23.2%

O=C(O)CNC(=O)C(Cc1ccccc1)NC(=O)CNC(=O)C(CSC(c1ccccc1)c1ccccc1)NC(=O)C(CSC(c1ccccc1)(c1ccccc1)c1ccccc1)NC(=O)OCc1ccccc1 (configuration not stated)
inactive: [1] -0.75% | [2] 27% | [3] 23.4% | [4] -17.2% | [5] -9.55% | [6] 44.1%

CCCCCCCCCCCCCCCCOc1ccc(C(=O)O)cc1
inactive: [1] 1.4% | [2] 0.75% | [3] 5.3% | [4] 8.35% | [5] 3% | [6] -16%

CC(=O)Nc1ccc2ccc3ccccc3c2c1
inactive: [1] 37% | [2] 9.25% | [3] 15.8% | [4] -19.1% | [5] -4.35% | [6] 23.7%

C=CCN1C(=O)c2ccccc2S1(=O)=O
inactive: [1] 8.2% | [2] -2.35% | [3] -5.95% | [4] -27.8% | [5] -3.15% | [6] 3.55%

O=c1[nH]c2ccc(Cl)cc2[nH]c1=O
inactive: [1] -7.05% | [2] 5% | [3] -10.5% | [4] 0.3% | [5] -1.45% | [6] 0.9%

O=[N+]1C=CC(=NN=c2ccn([O-])cc2)C=C1
inactive: [1] 33.9% | [2] 15.5% | [3] 8.65% | [4] 14.6% | [5] 8% | [6] 26.9%

COc1ccc(C(CC(=O)O)c2cc3c(cc2OC)OCO3)cc1 (configuration not stated)
inactive: [1] -4% | [2] -9.85% | [3] 3.8% | [4] 0.25% | [5] 1.1% | [6] -1.75%

CC(O)C(O)C(O)C(O)C#N (configuration not stated)
inactive: [1] 20.6% | [2] 18% | [3] 12.2% | [4] 11% | [5] 0.15% | [6] 10.1%

CN(C)c1ccc(C=C(C(=O)c2ccccc2)C(=O)c2ccccc2)cc1
inactive: [1] 9.45% | [2] 1.9% | [3] 0.75% | [4] 8.6% | [5] 20.1% | [6] 37%

CC(C)=Cc1cc(-c2cc(C=C(C)C)[nH]n2)n[nH]1
inactive: [1] -35.4% | [2] -2% | [3] -20.4% | [4] -24.6% | [5] -9.2% | [6] -11.9%

CCC(=O)C1(N2CCOCC2)CCN(CCCC(=O)c2ccc(F)cc2)CC1
inactive: [1] -25.4% | [2] -9.45% | [3] -1.75% | [4] 1.5% | [5] -0.3% | [6] 22.1%

CC(NNC(=S)N1CCN(c2ccccn2)CC1)c1cccc[n+]1[O-] (configuration not stated)
inactive: [1] 9.6% | [2] 5.4% | [3] 3.8% | [4] -11.2% | [5] 6.55% | [6] 11.9%
